Data on 13 compounds can be found in PubChem BioAssay AID624487 (NMMLSC, 2012).

Structures are written as SMILES. Entries with a potency or affinity are not part of this list. Values without a mark were called inactive.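 How the source made its calls: active means fitted EC50, the dose giving half the maximal drop in porphyrin signal, under 100 µM; inactive means the rest.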

ATP-binding cassette sub-family B member 6 (Homo sapiens), sequence (Q9NP58 whole entry, looked up): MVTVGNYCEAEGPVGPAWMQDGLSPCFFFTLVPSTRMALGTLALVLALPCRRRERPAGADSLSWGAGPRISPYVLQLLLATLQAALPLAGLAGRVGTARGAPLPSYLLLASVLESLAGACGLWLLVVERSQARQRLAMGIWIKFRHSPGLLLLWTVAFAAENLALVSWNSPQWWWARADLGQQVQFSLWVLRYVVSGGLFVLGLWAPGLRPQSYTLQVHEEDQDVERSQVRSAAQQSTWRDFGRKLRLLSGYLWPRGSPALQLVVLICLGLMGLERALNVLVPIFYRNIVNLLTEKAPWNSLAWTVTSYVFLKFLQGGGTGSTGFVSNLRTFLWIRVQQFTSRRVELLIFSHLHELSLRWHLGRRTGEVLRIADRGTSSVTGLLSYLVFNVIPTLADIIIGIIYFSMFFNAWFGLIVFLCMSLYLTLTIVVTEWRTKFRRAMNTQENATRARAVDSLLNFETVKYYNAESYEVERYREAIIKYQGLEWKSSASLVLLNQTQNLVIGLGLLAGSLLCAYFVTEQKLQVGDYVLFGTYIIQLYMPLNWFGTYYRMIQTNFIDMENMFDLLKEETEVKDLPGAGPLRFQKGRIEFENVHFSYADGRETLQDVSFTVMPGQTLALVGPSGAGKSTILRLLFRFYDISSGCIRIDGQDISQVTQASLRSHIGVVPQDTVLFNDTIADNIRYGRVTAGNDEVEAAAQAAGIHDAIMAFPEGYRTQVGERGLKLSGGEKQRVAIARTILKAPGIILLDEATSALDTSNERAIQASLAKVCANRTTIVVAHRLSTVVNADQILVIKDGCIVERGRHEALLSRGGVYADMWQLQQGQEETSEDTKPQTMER

This assay has as its target ATP-binding cassette sub-family B member 6 (Homo sapiens) (UniProt Q9NP58). Description: ABCB6 transporter inhibitors, porphyrin accumulation, dose response, flow cytometry, K562-ABCB6 cells, cherry pick 02 (AID 624487). As to conditions: 1 h; series mostly up to 100 µM; response, % of control (lower = inhibition): at the top concentration.
Turning to `COc1ccc(NC(=O)c2nc(S(=O)(=O)Cc3cccc(C)c3)ncc2Cl)c(OC)c1`, the “response, % of control (lower = inhibition)” value is 188%.
Take `Cc1nnc(NC(=O)c2nc(S(=O)(=O)Cc3ccccc3C)ncc2Cl)s1`: the “response, % of control (lower = inhibition)” value was 87%.
For `CCc1nnc(NC(=O)c2nc(S(=O)(=O)Cc3cccc(C)c3)ncc2Cl)s1` the value was 81.6%; for `CCc1nnc(NC(=O)c2nc(S(=O)(=O)Cc3ccccc3)ncc2Cl)s1`, 86.1%.
With `CCOC(=O)c1ccc(NC(=O)c2nc(S(=O)(=O)Cc3ccccc3)ncc2Cl)cc1`, the “response, % of control (lower = inhibition)” value is 49%.
Turning to `CCCc1nnc(NC(=O)c2nc(S(=O)(=O)Cc3ccc(C)cc3)ncc2Cl)s1`, the “response, % of control (lower = inhibition)” value was 68.2%.
With `Cc1cccc(CS(=O)(=O)c2ncc(Cl)c(C(=O)Nc3nnc(C(C)C)s3)n2)c1`, the “response, % of control (lower = inhibition)” value is 67.9%.
The result for `Cc1ccc(CS(=O)(=O)c2ncc(Cl)c(C(=O)Nc3nnc(C)s3)n2)cc1` reads 82.2%; that for `CCOc1ccccc1NC(=O)c1nc(S(=O)(=O)Cc2ccccc2)ncc1Cl`, 56.6%.
The result for `COc1ccc(OC)c(NC(=O)c2nc(S(=O)(=O)Cc3ccccc3)ncc2Cl)c1` reads 180%; that for `Cc1ccc(CS(=O)(=O)c2ncc(Cl)c(C(=O)Nc3ccc(OC(F)F)cc3)n2)cc1`, 50.5%; that for `Cc1nnc(NC(=O)c2nc(S(=O)(=O)Cc3ccccc3)ncc2Cl)s1`, 70.9%.
Consider `CC(C)c1nnc(NC(=O)c2nc(S(=O)(=O)Cc3ccc(F)cc3)ncc2Cl)s1`, for which the “response, % of control (lower = inhibition)” value was 79.1%.
